Pol eta inh-1: DNA polymerase eta (human) inhibition; Q9Y253; recombinant Pol eta, fluorescent DNA replication assay; Potency, µM (top dose mostly 114 µM), without a hit: at the top dose activity change, negative = inhibition, hits mostly inhibitors; hit rate 1.2% among 390,000; AID 588591; note: potency is the fitted concentration of half-maximal effect; % is set by controls: 0 for no effect and ±100 for the full control effect
Target sequence (Q9Y253 whole entry, looked up): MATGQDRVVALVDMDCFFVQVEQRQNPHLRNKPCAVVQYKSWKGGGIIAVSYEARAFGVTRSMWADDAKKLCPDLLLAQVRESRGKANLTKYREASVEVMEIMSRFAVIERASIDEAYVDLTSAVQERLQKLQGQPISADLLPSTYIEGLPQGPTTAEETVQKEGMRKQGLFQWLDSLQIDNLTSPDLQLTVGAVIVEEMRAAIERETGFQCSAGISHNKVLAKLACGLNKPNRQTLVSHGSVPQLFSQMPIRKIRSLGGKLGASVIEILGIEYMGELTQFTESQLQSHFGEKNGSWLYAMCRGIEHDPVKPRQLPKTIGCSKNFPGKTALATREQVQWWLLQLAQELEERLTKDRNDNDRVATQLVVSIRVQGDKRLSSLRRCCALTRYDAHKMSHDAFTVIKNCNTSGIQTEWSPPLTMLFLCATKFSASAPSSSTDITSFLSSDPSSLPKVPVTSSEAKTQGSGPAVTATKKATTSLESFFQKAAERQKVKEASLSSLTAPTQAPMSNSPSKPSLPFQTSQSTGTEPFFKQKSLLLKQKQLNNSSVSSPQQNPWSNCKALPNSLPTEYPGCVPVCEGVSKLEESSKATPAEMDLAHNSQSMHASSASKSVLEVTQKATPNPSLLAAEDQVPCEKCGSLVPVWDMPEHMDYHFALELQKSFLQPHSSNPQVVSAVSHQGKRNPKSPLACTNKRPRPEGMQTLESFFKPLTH
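Fluorescent replication assay: 50 nM final substrate added after a 15 min room-temperature compound preincubation with 10 nM enzyme. Signal taken at 0 min and again at 10 min.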
ALOX12 inh: blocks human arachidonate 12S-lipoxygenase; P18054; Potency, µM (highest dose often 108 µM), without a hit: at the highest dose activity change, negative = inhibition, hits mostly inhibitors; purified 12hLO, xylenol orange hydroperoxide absorbance; hit rate 1.1% among 580,000; note: potency is the fitted concentration of half-maximal effect; % is set by controls: 0 for no effect and ±100 for the full control effect
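Hydroperoxide product was detected by ferrous iron/xylenol orange as the 573 to 405 nm absorbance ratio. Arachidonic acid at 40 uM (final) was turned over for 30 min at room temperature by 150 nM human 12hLO, pH 7.0 Hepes buffer, after 15 min compound preincubation.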
Pol kappa inh-1: inhibitors of human DNA polymerase kappa; Q9UBT6; purified Pol kappa, fluorescent DNA synthesis assay, 10 min; Potency, µM (top dose mostly 107 µM), without a hit: at the highest dose activity, negative = inhibition, actives largely listed as inhibitors; hit rate 0.53% among 400,000; AID 588579; note: potency is the fitted concentration of half-maximal effect; % is set by controls: 0 for no effect and ±100 for the full control effect
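50 nM final substrate added after 15 min RT preincubation of 10 nM Pol kappa with compound; fluorescence read at 0 and 10 min.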
PI5P4Ka inh: PI5P4K alpha (human) kinase inhibition | PI5P4Kalpha enzyme, ADP-Glo luminescence, 60 min; hits give low values | max response, % | hit rate 1.2% among 330,000 | P48426 | AID 652105; active = max response of -50% or lower; inconclusive = between -30% and -50%; inactive = -30% or higher; note: value at the top dose of about 77 µM; % is set by controls: 0 for no effect and ±100 for the full control effect
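Human PI5P4Kalpha with substrate in 0.038 M HEPES pH 7.4, 0.28 mM EGTA, 0.1% CHAPS, 5% DMSO; reaction started with 5 microM ATP (final), 60 min at room temperature. ADP formed read by ADP-Glo luminescence.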
POLB inh: DNA polymerase beta (human) inhibition; Potency, µM (doses to about 114 µM), for inactives: at the top dose activity change, negative = inhibition, hits mostly inhibitors; Pol beta primer extension/strand displacement, fluorescence kinetic; P06746; hit rate 1.3% among 340,000; note: potency is the fitted concentration of half-maximal effect; % is set by controls: 0 for no effect and ±100 for the full control effect
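Kinetic readout of DNA synthesis with strand displacement by Pol beta. Compound and 10 nM enzyme sit 15 min at room temperature; 50 nM substrate starts the reaction, read immediately and at 10 min.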
Pol iota inh: DNA polymerase iota (human) inhibition. Potency, µM (doses to about 115 µM), for the others: top-dose activity, negative = inhibition, hits mostly inhibitors. AID 588590. Q9UNA4. hit rate 1% among 390,000. Pol iota fluorescent replication assay, 10 min; note: potency is the fitted concentration of half-maximal effect
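Fluorescent replication assay read twice, at 0 min and 10 min after adding 50 nM (final) substrate. Enzyme (10 nM) and compounds were first incubated 15 min at room temperature; enzyme-free buffer wells were negative controls.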
Pol kappa inh-2: confirmation of human DNA polymerase kappa inhibitors; shares compounds with Pol eta inh-1; purified Pol-kappa, fluorescent strand-displacement substrate; Potency, µM, hits mostly inhibitors; hit rate 76% among 920; note: potency is the fitted concentration of half-maximal effect
Pol eta inh-2: confirmation of human DNA polymerase eta inhibitors. shares compounds with Pol eta inh-1. Pol eta primer extension, TAMRA/BHQ fluorescence, 10 min. Potency, µM, most hits filed as inhibitors. hit rate 64% among 2,600. AID 720502; note: potency is the fitted concentration of half-maximal effect
Numbers without * were called inactive; [ ] = remark or other dose. This is a sample that favours compounds with a hit; in the whole collection about 2.9% have one here. Unless noted, calls come from the whole dose curve; as a rule, active = well fitted inhibition curve with a large enough effect; inconclusive = small, poorly fitted or top-dose-only effect, or another doubt; inactive = no such curve, though single readings can be large or run the other way.

Screening Cc1ccc(N2C(=O)NC(=O)/C(=C\C=C\c3ccco3)C2=O)cc1C returned Pol eta inh-1 22µM*, ALOX12 inh 40µM*, Pol kappa inh-1 25µM*, PI5P4Ka inh inconclusive, POLB inh 40µM*, Pol iota inh 10µM* and Pol eta inh-2 60*.
For CCn1nccc1C(=O)N1[C@H]2CC[C@@H]1c1cnc(-c3ccc(F)cc3)nc1C2 the results were ALOX12 inh 0%.
For CCOC(=O)c1c(N)n(CCCOC(=O)c2ccco2)c2nc3ccccc3nc12 the results were Pol eta inh-1 -4%, ALOX12 inh 0%, Pol kappa inh-1 -16%, PI5P4Ka inh -2, POLB inh 0% and Pol iota inh inconclusive.
For O=C(O)C1C(C(=O)O)C2(Cl)C(Cl)=C(Cl)C1(Cl)C2(Cl)Cl (stereo not drawn) the results were Pol eta inh-1 -6%, ALOX12 inh -17%, Pol kappa inh-1 79µM*, PI5P4Ka inh -1, Pol iota inh 45µM* and Pol eta inh-2 inconclusive.
For CCc1ccc(N2C(=O)NC(=O)/C(=C\c3cc(C)n(-c4cc(C(=O)O)cc(C(=O)O)c4)c3C)C2=O)cc1 the results were Pol eta inh-1 14µM*, ALOX12 inh inconclusive, Pol kappa inh-1 inconclusive, PI5P4Ka inh -64*, POLB inh 11µM*, Pol iota inh 20µM*, Pol kappa inh-2 12* and Pol eta inh-2 30*.
C=CCN1C(=O)/C(=C/c2ccc(Br)s2)C(=O)NC1=S was read as Pol eta inh-1 20µM*, ALOX12 inh 5.6µM*, Pol kappa inh-1 79µM*, PI5P4Ka inh -94*, POLB inh inconclusive, Pol iota inh 18µM* and Pol eta inh-2 inconclusive.
Screening COc1ccc(OC)c(N2C(=O)NC(=O)/C(=C/c3ccc([N+](=O)[O-])s3)C2=O)c1 returned Pol eta inh-1 20µM*, ALOX12 inh 40µM*, Pol kappa inh-1 25µM*, PI5P4Ka inh inconclusive, POLB inh 13µM*, Pol iota inh inconclusive, Pol kappa inh-2 30* and Pol eta inh-2 30*.
For COc1ccc2c(c1)NP(=S)(c1ccccc1)N2C (stereo not drawn) the results were Pol eta inh-1 -29%, ALOX12 inh inconclusive, Pol kappa inh-1 2%, PI5P4Ka inh 3 and Pol iota inh 12%.
For Cc1ccc(N2C(=O)NC(=O)/C(=C\c3cc(C)n(-c4ccc(C(=O)O)cc4)c3C)C2=O)cc1 the results were Pol eta inh-1 35µM*, ALOX12 inh inconclusive, Pol kappa inh-1 inconclusive, PI5P4Ka inh -26, POLB inh inconclusive, Pol iota inh 25µM* and Pol eta inh-2 inconclusive.
Screening CN1C(=O)/C(=C/c2ccc(N3CCCCCC3)o2)C(=O)NC1=S returned Pol eta inh-1 inconclusive, ALOX12 inh 21%, Pol kappa inh-1 -15%, PI5P4Ka inh -14, POLB inh -17% and Pol iota inh inconclusive.
`Nc1ccccc1N=Cc1c(O)n(CCC2=CCCCC2)c(=O)[nH]c1=O` gave Pol eta inh-1 inconclusive, ALOX12 inh -19%, Pol kappa inh-1 -25%, PI5P4Ka inh 1, POLB inh inconclusive and Pol iota inh 14%.
`CN1CCN(c2ccc(/C=C3\C(=O)NC(=S)N(c4cccc(Br)c4)C3=O)o2)CC1` gave Pol eta inh-1 inconclusive, ALOX12 inh inconclusive, Pol kappa inh-1 -17%, PI5P4Ka inh inconclusive, POLB inh -5% and Pol iota inh inconclusive.
Screening C=CCN1C(=O)/C(=C/c2ccc3c(c2)CCCN3CCC)C(=O)NC1=S returned Pol eta inh-1 71µM*, ALOX12 inh -40%, Pol kappa inh-1 inconclusive, PI5P4Ka inh inconclusive, POLB inh inconclusive, Pol iota inh inconclusive and Pol eta inh-2 67*.
CCCCc1cn(C[C@H]2C[C@@H]3CCN2C[C@@H]3C(=O)Nc2nccs2)nn1 was read as ALOX12 inh 4%[176 µM].
Screening O=C1NC(=O)N(Cc2ccccc2)C(=O)/C1=C\C=C\c1ccco1 returned Pol eta inh-1 18µM*, ALOX12 inh 40µM*, Pol kappa inh-1 35µM*, PI5P4Ka inh -62*, POLB inh 20µM*, Pol iota inh 16µM* and Pol eta inh-2 76*.
O=C1NC(=O)N(c2ccccc2)C(=O)/C1=C/C=C/c1ccco1 was read as Pol eta inh-1 13µM*, ALOX12 inh inconclusive, Pol kappa inh-1 40µM*, PI5P4Ka inh inconclusive, POLB inh inconclusive, Pol iota inh inconclusive and Pol eta inh-2 38*.
For CCC[N+]12CCC(CC1)C(C(O)(c1ccccc1)c1ccccc1)C2 (stereo not drawn) the results were Pol eta inh-1 -20%, ALOX12 inh inconclusive, Pol kappa inh-1 6%, PI5P4Ka inh 2, POLB inh 4% and Pol iota inh 41%.
For Cc1ccc(OCCn2cccc2/C=C2/C(=O)NC(=O)N(Cc3ccco3)C2=O)cc1 the results were Pol eta inh-1 20µM*, ALOX12 inh 35µM*, Pol kappa inh-1 28µM*, PI5P4Ka inh inconclusive, POLB inh -14%, Pol iota inh 8.9µM* and Pol eta inh-2 67*.
For CN1C(=O)/C(=C\c2ccc(N3CCCCC3)o2)C(=O)NC1=S the results were Pol eta inh-1 -29%, ALOX12 inh 13%, Pol kappa inh-1 -3%, PI5P4Ka inh -3, POLB inh -13% and Pol iota inh inconclusive.
Screening Cc1nc(-c2ccco2)cc([C@H]2CN3CC[C@H]2C[C@@H]3CNC(=O)Cc2cccs2)n1 returned ALOX12 inh -19%[176 µM].
Screening CCOc1ccc(NC(=O)c2c(O)[nH]c(=O)[nH]c2=O)cc1 returned Pol eta inh-1 -14%, ALOX12 inh -3%, Pol kappa inh-1 6%, PI5P4Ka inh 7 and Pol iota inh 19%.
Cc1ccc(N2C(=O)NC(=O)/C(=C\c3ccoc3)C2=O)cc1 was read as Pol eta inh-1 50µM*, ALOX12 inh inconclusive, Pol kappa inh-1 inconclusive, PI5P4Ka inh inconclusive, POLB inh inconclusive, Pol iota inh 32µM* and Pol eta inh-2 48*.
COCCN1CCC(N2CCN(C(=O)Cc3cccc(C)c3)CC2)C1=O (stereo not drawn) was read as ALOX12 inh 68%.
Screening Cc1cc(CN2CCCC3(C2)NC(=O)c2ccccc2O3)no1 (stereo not drawn) returned ALOX12 inh -1%[176 µM].
